The source of these data is PubChem BioAssay.

Calls of active or inactive are those of the source.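 Rule for the calls, unless noted: active = thallium flux through the channel raised or lowered by more than 3 SD from vehicle-only wells, actives on both sides; inactive = the rest.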

Assay [1] can be described thus: P. berghei load reduction in hepatocytes – cell-based, HepG2, luciferase luminescence, HepG2 viability, primary screen (AID 624349; in the data active = parasite load remaining mostly below about 12%, no sharp cut-off; inactive = mostly above about 10%;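 note: 100% = mean of DMSO negative control wells on the same plate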). To be noted: P. berghei liver stage in HepG2, luciferase luminescence, concentration not given here; parasite load remaining: stronger effect = lower value; viability: measured here: HepG2 viability without parasites.
Assay [2] in a line: signal quenchers or enhancers, Cy5 substrate/SSB – biochemical, NIH Clinical Collection, E. coli SSB, artefact control for HCV NS3 helicase inhibitor project (AID 743268; call rule not given here). To be noted: Cy5-oligo bound E. coli SSB, fluorescence interference.
In assay [3] the test system is Hepatitis C virus NS3 helicase. Briefly: blockers of NS3h binding to DNA – biochemical, fluorescence polarization, NIH Clinical Collection, primary screen (AID 743270; call rule not given here). To be noted: NS3 helicase binding to Cy5-dT15 DNA, stronger effect = higher value, concentration not given here.
Assay [4] has as its target Single-stranded DNA-binding protein (Escherichia coli (strain K12)) (UniProt P0AGE0). Briefly: SSB-ssDNA binding inhibitors – biochemical, fluorescence polarization, NIH Clinical Collection, counter-screen for HCV NS3 helicase inhibitor project (AID 743271; in the data active = inhibition above about 28%). To be noted: E. coli SSB-DNA binding, stronger effect = higher value, concentration not given here.
Assay [5] in a line: compounds distorting NS3 helicase fluorescence signal – biochemical, NIH Clinical Collection, artefact control for HCV NS3 helicase inhibitor project (AID 743272; call rule not given here;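 note: HCV NS3 helicase with a Cy5 labelled single stranded DNA probe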). To be noted: fluorescence interference counterscreen, HCV NS3 helicase assay; stronger effect = lower value.
Assay [6] deals with Neuropilin-2 / VEGF-C interaction (human). Description: small molecules blocking Neuropilin-2/VEGF-C interaction – biochemical, microplate binding format, z-score (AID 743281; call rule not given here). To be noted: microplate NRP2/VEGF-C binding assay; stronger effect = lower value.
Assay [7] is described as follows: modulation of C. elegans fzo-1 (AID 1259413; call rule not given here;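 note: fzo-1 mutant C. elegans worms in liquid wells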). To be noted: C. elegans fzo-1 modulator screen, mean read-out; stronger effect = higher value.
The next assay relates to F380Y. Briefly: BK channel mutant inhibitors and activators – cell-based, U2OS BacMam, thallium flux, beta subunits, selectivity assay, profiling panel (AID 1259406).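 Note: initial slope of Thallos dye fluorescence rise after thallium is added; log ratio against the mean of 0.3% DMSO vehicle wells on the same plate.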 To be noted: U2OS BacMam BK variants, at 30 µM.
A further assay relates to F380Y/beta1. The description is as above. To be noted: U2OS BacMam BK variants, at 30 µM.
The next assay concerns F380Y/beta2Delta. Described as above. To be noted: U2OS BacMam BK variants, at 30 µM.
The subject of the next assay is F380Y/beta4. Described as above. To be noted: U2OS BacMam BK variants, at 30 µM.
Assay [8] deals with Calcium-activated potassium channel subunit alpha-1 (Homo sapiens) + Leucine-rich repeat-containing protein 26 (Homo sapiens) (UniProt Q12791+Q2I0M4). Described as above. To be noted: U2OS BacMam BK variants, F380Y/Slo1WT/gamma1, at 30 µM.
Chain of Calcium-activated potassium channel subunit alpha-1 (Homo sapiens) + Leucine-rich repeat-containing protein 26 (Homo sapiens) (Q2I0M4 whole entry, looked up, one chain of several): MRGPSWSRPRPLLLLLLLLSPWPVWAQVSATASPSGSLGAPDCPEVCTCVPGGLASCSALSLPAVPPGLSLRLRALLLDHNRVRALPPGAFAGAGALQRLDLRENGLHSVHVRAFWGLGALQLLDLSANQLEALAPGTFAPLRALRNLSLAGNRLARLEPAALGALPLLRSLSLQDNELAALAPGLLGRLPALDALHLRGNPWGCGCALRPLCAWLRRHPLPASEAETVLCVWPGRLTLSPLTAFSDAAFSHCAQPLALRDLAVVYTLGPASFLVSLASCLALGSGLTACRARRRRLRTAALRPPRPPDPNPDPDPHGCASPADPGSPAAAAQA
A further assay deals with R275C. The assay is described as above. To be noted: U2OS BacMam BK variants, at 30 µM.
The test system of a further assay is R275C/beta1. Described as above. To be noted: U2OS BacMam BK variants, at 30 µM.
In a further assay the test system is R275C/beta2Delta. The assay is described as above. To be noted: U2OS BacMam BK variants, at 30 µM.
A further assay has as its system R275C/beta4. The assay is described as above. To be noted: U2OS BacMam BK variants, at 30 µM.
For a further assay, the system named is R275C/Slo1WT/beta2. Described as above. To be noted: U2OS BacMam BK variants, at 30 µM.
The nature of assay [9]: viability loss with induced miR-34 in A549 – imaging, A549 dox-inducible miR-34, nuclei and caspase counts, primary screen (AID 1347080;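 active = compounds whose cell count with miR-34 switched on is under 0.7 times the count with it off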). To be noted: A549 miR-34 inducible, Hoechst nuclei count, 48 h.
[10] abbreviates: measured here: relative caspase fold change +Dox/-Dox.
[11] abbreviates: measured here: total cells with miR-34 induction, stronger effect = lower value.
Where [12] appears, read: measured here: total cells without miR-34 induction.

Turning to `CC1CCC[C@H](O)CCCCCc2cc(O)cc(O)c2C(=O)O1` (stereo not given in full), in assay [1], the parasite load remaining is 34.2% (inactive). For the same molecule, in assay [1], the viability is 64.7%. Also, the fluorescence ratio in assay [2] is 1.04 (inactive); in assay [5], 0.99 (inactive). Further, the inhibition in [3] was 2.77% (inactive); in assay [4] it was 0.67% (inactive). Moreover, the z-score in assay [6] was -0.653 (inactive). Besides, the mean signal in [7] was 252 (inactive). Also, the log fold change Tl+ flux with F380Y is 0.0327 (inactive); with F380Y/beta1, 0.0798 (inactive); with F380Y/beta2Delta, -0.0124 (inactive); in the assay on F380Y/beta4 it was 0.0166 (inactive); in assay [8], 0.0353 (inactive); in the assay on R275C, -0.00393 (inactive). In addition, the log fold change Tl+ flux in the assay with R275C/beta1 was 0.141 (active); with R275C/beta2Delta, 0.1 (active); in the assay with R275C/beta4 it was 0.0349 (inactive); with R275C/Slo1WT/beta2, 0.035 (inactive).
With `Cc1nnc2n1-c1ccc(Cl)cc1C(c1ccccc1)=NC2`, the parasite load remaining in assay [1] is 139% (inactive). This molecule also had a viability in [1] of 72.1%. Moreover, the fluorescence ratio was 1.03 (inactive) in [2] and 0.99 (inactive) in [5]. Moreover, the inhibition is -4.36% (inactive) in [3] and -1.64% (inactive) in assay [4]. In addition, the z-score in [6] is -0.124 (inactive). For the same molecule, the mean signal in [7] is 234 (inactive). Moreover, the fold change in assay [9] (stronger effect = lower value) was 1.01 (inactive); in assay [9] (setting [10]) it was 1.21. For the same molecule, the cell count in assay [9] (setting [11]) came to 9000; in assay [9] (setting [12]), 8940. In addition, the log fold change Tl+ flux in the assay with F380Y is -0.0314 (inactive); with F380Y/beta1 it was -0.00299 (inactive); in the assay with F380Y/beta2Delta, -0.00534 (inactive); in the assay on F380Y/beta4, -0.0542 (inactive); in [8] it was -0.0153 (inactive); with R275C it was 0.0519 (inactive). In addition, the log fold change Tl+ flux in the assay on R275C/beta1 is 0.00402 (inactive); in the assay with R275C/beta2Delta, 0.0255 (inactive); in the assay on R275C/beta4 it was 0.0351 (inactive); with R275C/Slo1WT/beta2, -0.00622 (inactive).
As to `O=C1CCC2(O)[C@H]3Cc4ccc(O)c5c4[C@@]2(CCN3CC2CC2)[C@H]1O5` (stereo not given in full), the mean signal in assay [7] was 227 (inactive).
Take `c1cncc(C2CCCN2)c1` (stereo not given): the parasite load remaining in [1] is 96.8% (inactive). In [1], this molecule had a viability of 74.2%. Besides, the values for the fluorescence ratio in [2] and in assay [5] were 1.01 (inactive) and 0.95 (inactive), respectively. Moreover, the inhibition is -1.98% (inactive) in [3] and -1.64% (inactive) in assay [4]. Moreover, the z-score in assay [6] is -0.685 (inactive). For the same molecule, the mean signal in assay [7] was 296 (inactive). The fold change in assay [9] (stronger effect = lower value) is 0.916 (inactive); in assay [9] (setting [10]), 2.18. Further, the cell count is 9590 in assay [9] (setting [11]) and 10500 in assay [9] (setting [12]).
With `c1ccc(Cn2ccnc2)cc1`, the parasite load remaining in [1] was 66.3% (inactive). In [1], this molecule displayed a viability of 67.7%. Moreover, the results for the fluorescence ratio in [2] and in assay [5] were 0.9 (inactive) and 0.88 (inactive), respectively. The inhibition was -1.09% (inactive) in [3] and 1.97% (inactive) in assay [4]. Further, the z-score in assay [6] was 0.238 (inactive). Also, the mean signal in assay [7] was 248 (inactive). Also, the fold change was 1.24 (inactive) in assay [9] (stronger effect = lower value) and 0.727 in assay [9] (setting [10]). The cell count in [9] (setting [11]) amounted to 8900; in assay [9] (setting [12]) it was 7170. For the same molecule, the log fold change Tl+ flux with F380Y was 0.0263 (inactive); in the assay with F380Y/beta1, -0.0465 (inactive); with F380Y/beta2Delta, -0.0252 (inactive); with F380Y/beta4 it was -0.0022 (inactive); in assay [8], -0.0094 (inactive); in the assay with R275C, -0.0227 (inactive). In addition, the log fold change Tl+ flux in the assay on R275C/beta1 is -0.0133 (inactive); with R275C/beta2Delta it was -0.00773 (inactive); with R275C/beta4, -0.0192 (inactive); in the assay on R275C/Slo1WT/beta2, -0.0321 (inactive).
